# Compound activity deposited in PubChem by several laboratories.
# ABCB6 inh MLPCN = blocks the human ABCB6 transporter; Q9NP58; K562-ABCB6 porphyrin accumulation, flow cytometry, 1 h; hits give low values; fluorescence ratio to DMSO, % at 10 µM; hit rate 0.19% among 360,000;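 active means fluorescence ratio to DMSO below 75%, the collection mean minus 3 SD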;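 further: signal is porphyrin accumulated inside mitochondria; 100% equals median channel fluorescence of DMSO control wells; lower ratio means ABCB6 inhibition with less porphyrin fluorescence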
# Target sequence (Q9NP58 whole entry, looked up): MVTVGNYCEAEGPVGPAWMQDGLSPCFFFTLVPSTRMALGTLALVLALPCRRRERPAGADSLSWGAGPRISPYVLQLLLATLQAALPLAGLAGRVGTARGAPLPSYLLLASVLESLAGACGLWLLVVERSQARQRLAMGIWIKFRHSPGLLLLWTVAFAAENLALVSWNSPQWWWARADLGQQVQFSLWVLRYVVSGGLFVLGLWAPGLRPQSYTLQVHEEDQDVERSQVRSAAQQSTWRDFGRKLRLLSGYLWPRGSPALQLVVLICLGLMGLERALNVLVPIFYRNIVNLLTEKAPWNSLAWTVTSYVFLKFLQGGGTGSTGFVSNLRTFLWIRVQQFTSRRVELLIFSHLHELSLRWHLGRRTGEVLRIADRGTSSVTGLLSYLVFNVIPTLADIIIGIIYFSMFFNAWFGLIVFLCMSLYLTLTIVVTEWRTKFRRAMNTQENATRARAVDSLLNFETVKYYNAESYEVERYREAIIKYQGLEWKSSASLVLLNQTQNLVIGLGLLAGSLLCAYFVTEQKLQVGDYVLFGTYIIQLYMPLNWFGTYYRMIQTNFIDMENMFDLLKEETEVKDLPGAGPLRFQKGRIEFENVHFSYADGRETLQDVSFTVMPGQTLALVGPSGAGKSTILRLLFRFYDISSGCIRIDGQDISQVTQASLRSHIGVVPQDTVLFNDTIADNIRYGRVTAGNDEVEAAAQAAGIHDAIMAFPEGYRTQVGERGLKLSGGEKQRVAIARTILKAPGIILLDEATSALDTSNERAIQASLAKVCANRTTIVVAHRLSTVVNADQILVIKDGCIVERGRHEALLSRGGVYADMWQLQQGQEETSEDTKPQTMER
# SMARCA2 act = SMARCA2 function activation, primary screen; MG213 cells, MMTV-luciferase reporter, dexamethasone, overnight; activation, % at 9.1 µM; hit rate 1% among 370,000; in the data active means activation above about 7.8%;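 further: 0% = vehicle wells and 100% = reference activator wells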
# MsrA inh = inhibits bovine methionine sulfoxide reductase A. inhibition, % at 15.5 µM. hit rate 0.75% among 360,000. AID 651718. purified bovine MsrA, absorbance read-out;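 further: 0% = vehicle wells with enzyme and 100% = reference inhibitor wells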
# MsrA act = activates bovine MsrA enzyme; purified bovine MsrA, absorbance read-out; activation, % at 10.6 µM; hit rate 0.3% among 360,000; AID 602163; in the data active means activation above about 7.5%;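 further: 0% = vehicle and 100% = reference activator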
# MsrA conf = confirmation of bovine MsrA inhibitors | hit rate 41% among 2,300 | shares compounds with MsrA inh | purified bovine MsrA, absorbance read-out | inhibition, % at 15.5 µM | AID 651822;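 further: coupled to thioredoxin reductase with NADPH and selenocystamine and DMSO as substrate; 0% = vehicle only and 100% = full effect of reference inhibitor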
# The depositor's hits bear a star; · = not tested or not shown. Most compounds without a hit are left out; they make up all but 2.1% or so of the library. Unless noted, no stated cut-off is given here; in the data, active means inhibition above about 4.5%; inactive means the rest.
SMILES,ABCB6 inh MLPCN,SMARCA2 act,MsrA inh,MsrA act,MsrA conf
C/C(=N/Nc1ccccc1[N+](=O)[O-])c1ccc([N+](=O)[O-])cc1,119.0,-2.1,0.4,-3.5,·
CC1(C)CC(=O)C(C=Nc2ccc(O)cc2)=C(O)C1,95.0,-1.2,5.4*,-4.3,4.0
C#CCCN([C@@H](CC(C)C)C(=O)OC)S(=O)(=O)c1ccccc1Br,·,-6.1,·,·,·
COc1cc(/C=N/NC(=O)c2cc(-c3cccs3)nc3ccccc23)ccc1O,99.0,-2.5,4.9*,-3.7,4.0
O=C(Nc1ccc(OC(F)(F)F)cc1)Nc1c(-c2ccc(F)cc2)nc2ncccn12,·,-2.5,·,·,·
Nc1nc(-c2ccc([N+](=O)[O-])cc2)cs1,100.0,1.0,0.8,-2.0,·
CC/C(=N\Nc1ccc([N+](=O)[O-])cc1[N+](=O)[O-])c1ccc(O)cc1,98.0,-2.1,6.7*,-1.7,1.3
N#C/C(=C\c1ccco1)C(=O)Nc1cccc2ncccc12,102.0,3.3,6.0*,-5.7,5.3*
COc1ccc(S[C@]2(C(=O)NCc3ccccc3)CC(=O)N[C@@H]2c2ccc(OC)cc2)cc1,·,-4.8,·,·,·
O=C(O)c1cccc(Cn2c(Cl)c(/C=N/NC(=O)c3cc4ccccc4cc3O)sc2=O)c1,96.0,-0.7,4.9*,-6.3,5.6*
O=C1CCC(/C=C/c2ccccc2)=NN1,100.0,-1.4,3.5,-2.3,·
COc1ccc(-c2cc(C(=O)N3CCC3)c3ccccc3n2)cc1OC,95.0,-1.6,5.4*,-3.8,3.1
CCN(CC)S(=O)(=O)c1ccc(N/N=C/c2cccnc2)nc1,100.0,3.4,5.8*,-5.4,4.7*
C=CCn1c(SCC(=O)Nc2cc(OC)c(NC(=O)c3ccco3)cc2OC)nnc1-c1ccncc1,104.0,-5.5,4.7*,-4.6,2.0
Cc1ccccc1Cn1cc(NC(=O)c2nn(C)cc2Cl)cn1,98.0,-0.9,0.6,-4.0,·
CC(C)(C)c1cc(-c2ccco2)c(C#N)c(SCC#N)n1,106.0,0.3,9.2*,-0.4,5.2*
Cn1c(C(C#N)C(=O)Cc2cccc3ccccc23)nc2ccccc21 (centres undefined),93.0,-2.2,0.8,-11.0,·
Cc1ccc(CNC(=O)c2ccc3c(=O)n(CC4CCCO4)c(=S)[nH]c3c2)cc1 (centres undefined),95.0,-1.5,-0.9,-5.7,·
CC(C)(C)S(=O)N1C[C@H]2CC(=O)C(CCO)=C2[C@@H]1CCO (some centres undefined),·,-5.9,0.9,·,·
COc1ccc(CNC(=S)OC2CCC23CCC(c2ccccc2)CC3)cc1 (centres undefined),·,1.7,·,·,·
O=C(O)c1cccc(Cn2c(Cl)c(/C=N/NC(=O)c3ccco3)sc2=O)c1,103.0,1.2,7.0*,-5.5,7.4*
CCCC(=O)Nc1sc(C)c(-c2ccc(OC)cc2)c1C#N,100.0,-1.3,0.0,-0.8,·
Cc1ccc[n+](-c2[nH]c(=O)sc2/C=N/NC(=O)c2ccccc2[O-])c1,89.0,-3.1,4.9*,-4.3,0.9
O=C1CC(C(=O)O)S/C(=N\N=C\c2ccc(Br)cc2)N1 (centres undefined),97.0,-4.3,4.9*,-15.9,3.3
COc1ccc(/C=C(\C#N)c2n[nH]c(Cn3cncn3)n2)cc1,106.0,-1.7,5.7*,-5.9,5.2*
SMILES,ABCB6 inh MLPCN,SMARCA2 act,MsrA inh,MsrA act,MsrA conf
C/C(=N\NC(=O)c1ccc2c(c1)OCO2)c1cccnc1,99.0,5.8,0.3,-2.5,·
CCOC(=O)[C@@H](C)N1[C@@H](C)[C@H](c2ccccc2)Oc2ccc(Cl)cc2S1(=O)=O,·,-6.4,0.5,·,·
CC1CC(=O)c2cnc(Nc3ccccc3)nc2C1 (centres undefined),99.0,2.5,3.8,-5.4,·
COc1ccc(/C=N/NC(=O)c2c(C)nc3ccc(Cl)cn23)cc1OC,116.0,0.0,6.2*,-0.6,5.3*
CN(C)c1ccc(C(=O)OCC(=O)N2CCCC2)cc1,91.0,1.6,5.7*,-3.6,1.8
CCOC(=O)N1CCN(c2nc(C(F)(F)F)nc3c(C)cc(C)cc23)CC1,87.0,-0.8,-1.2,-4.4,·
O=C(O)c1ccc(/C=N/NC(=O)c2cc3ccccc3cc2O)cc1,94.0,-2.4,5.0*,-7.9,3.0
Cc1ccc(/C=N/NC(=O)c2ccc3nc[nH]c3c2)s1,98.0,-0.8,7.3*,-3.5,5.7*
COc1cc(/C=N/NC(=O)c2ccncc2)ccc1OCCN1CCCCC1,84.0,-0.6,5.4*,3.4,2.4
CC1CN(C(=O)/C=C/c2ccc3c(c2)OCO3)CC(C)O1 (centres undefined),101.0,-1.7,6.0*,-13.2,1.1
Cc1cc(C)nc(NNC2=CC(=[N+]3CCCCC3)CC(C)(C)C2)n1,84.0,-4.5,2.6,-11.2,·
CCC(C(=O)NC1CCCC1)n1c(-c2ccnc3ccccc23)nc2ccccc21 (centres undefined),·,-1.9,0.3,·,·
CC(=O)c1c(C)[nH]c(C2=NNC(=NCc3ccccc3)SC2)c1C,142.0,-2.1,5.0*,-10.8,2.5
C[C@@H]1[C@@H](O)C[C@@]2(C[C@H](O)c3cc(F)ccc3O2)O[C@H]1c1ccccc1Cl,·,-1.4,·,·,·
